# Source: PubChem BioAssay (Tox21)
# Records with an inconclusive call do not appear. Entries that show only a call come without a potency. Values without a mark were called inactive. Activity calls are given as the source filed them. Unless noted, calls follow the shape of the dose curve; as a rule, active = well fitted curve in the direction sought with a large enough effect in the repeat runs; inconclusive = weak or mixed curves; inactive = no such curve, though single readings can be large; an effect the other way counts as inactive or inconclusive.
# How the values were obtained:
# [1] = molecular target: Peroxisome proliferator-activated receptor delta (Homo sapiens) (UniProt Q03181); test: qHTS assay to identify small molecule agonists of the peroxisome proliferator-activated receptor delta (PPARd) signaling pathway (AID 743212; calls by dose curve)
# Sequence of Peroxisome proliferator-activated receptor delta (Homo sapiens) (Q03181 whole entry, looked up): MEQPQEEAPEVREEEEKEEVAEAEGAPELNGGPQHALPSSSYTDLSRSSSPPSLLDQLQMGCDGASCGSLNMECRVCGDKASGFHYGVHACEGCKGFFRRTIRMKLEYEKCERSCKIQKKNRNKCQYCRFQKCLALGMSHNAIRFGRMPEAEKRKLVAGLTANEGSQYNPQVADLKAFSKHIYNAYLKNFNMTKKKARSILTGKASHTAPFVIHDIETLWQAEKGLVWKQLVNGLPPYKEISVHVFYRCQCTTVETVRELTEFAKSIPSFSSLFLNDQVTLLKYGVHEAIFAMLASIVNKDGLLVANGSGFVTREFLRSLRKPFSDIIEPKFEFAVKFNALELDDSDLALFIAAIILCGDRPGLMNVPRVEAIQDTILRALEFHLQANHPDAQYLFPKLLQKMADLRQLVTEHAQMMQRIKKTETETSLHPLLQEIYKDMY
# Summary of the method: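 A PPARd-bla HEK293H line with beta-lactamase under an Upstream Activator Sequence is treated with compounds at 37 C. Substrate loading for 2 h at room temperature precedes the fluorescence measurement.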
# [2] = molecular target: Peroxisome proliferator-activated receptor delta (Homo sapiens) (UniProt Q03181); test: qHTS assay to identify small molecule antagonists of the peroxisome proliferator-activated receptor delta (PPARd) signaling pathway (AID 743215; active = well fitted inhibition curve with a large enough effect in the signal ratio in the repeat runs, not every such curve was filed as active; the % refers to the signal ratio;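 also: cells stimulated with agonist L165041 at 300 nM final during compound exposure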; also: potency is read from the fitted curve at half-maximal effect)
# Summary of the method: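 Antagonist-mode beta-lactamase reporter screen: HEK293H cells with UAS-bla under PPARd control, stimulated by 300 nM L165041 (final) alongside test compound for 17 h at 37 C, then FRET fluorescence after 2 h substrate incubation.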
# [3] = molecular target: Bile acid receptor (Homo sapiens) (UniProt Q96RI1); test: qHTS assay to identify small molecule antagonists of the farnesoid-X-receptor (FXR) signaling pathway (AID 743217; active = well fitted inhibition curve with a large enough effect in the signal ratio in the repeat runs, not every such curve was filed as active; the % refers to the signal ratio)
# Sequence of Bile acid receptor (Homo sapiens) (Q96RI1 whole entry, looked up): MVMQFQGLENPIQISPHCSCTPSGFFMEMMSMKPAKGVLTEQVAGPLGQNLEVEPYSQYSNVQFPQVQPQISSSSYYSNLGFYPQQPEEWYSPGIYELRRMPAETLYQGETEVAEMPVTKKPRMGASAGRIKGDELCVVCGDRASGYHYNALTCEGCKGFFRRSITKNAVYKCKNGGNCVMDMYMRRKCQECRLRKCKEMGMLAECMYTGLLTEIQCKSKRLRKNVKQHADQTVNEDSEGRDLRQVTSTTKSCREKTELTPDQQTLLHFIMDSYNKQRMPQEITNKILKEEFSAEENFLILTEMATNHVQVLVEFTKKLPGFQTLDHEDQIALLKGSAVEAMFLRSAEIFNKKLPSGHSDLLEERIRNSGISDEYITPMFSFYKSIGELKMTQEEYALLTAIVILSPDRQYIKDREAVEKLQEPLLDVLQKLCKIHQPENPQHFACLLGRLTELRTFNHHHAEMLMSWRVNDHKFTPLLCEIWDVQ
# Summary of the method: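 Beta-lactamase reporter under UAS control in HEK 293T cells; compound exposure 16 h at 37 °C in the presence of chenodeoxycholic acid (50 uM final); signal from B/G FRET substrate after 2 h at room temperature.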
# [4] = qHTS assay to identify small molecule agonists of the farnesoid-X-receptor (FXR) signaling pathway - cell viability counter screen (AID 743218); also: nearly all actives have a fitted effect of over 45% in size; also: potency is read from the fitted curve at half-maximal effect
# Summary of the method: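 In GeneBLAzer FXR-UAS-bla HEK 293T cells, compounds act for 16 h at 37 C. Cell viability is then scored in the reporter wells by CellTiter-Glo, 30 min at RT, luminescence.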
# [5] = molecular target: Bile acid receptor (Homo sapiens) (UniProt Q96RI1); test: qHTS assay to identify small molecule agonists of the farnesoid-X-receptor (FXR) signaling pathway (AID 743220; active = well fitted activation curve with a large enough effect in the signal ratio in the repeat runs, not every such curve was filed as active; the % refers to the signal ratio)
# Summary of the method: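 Beta-lactamase reporter under UAS control in GeneBLAzer FXR HEK 293T cells (5000/well) measured with LiveBLAzer FRET substrate after 2 h at room temperature. Compound exposure lasted 16 h at 37C.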
# [6] = qHTS assay to identify small molecule antagonists of the farnesoid-X-receptor (FXR) signaling pathway - cell viability counter screen (AID 743221; active = well fitted cell-killing curve with a large enough effect in the repeat runs, not every such curve was filed as active; also: nearly all actives have a fitted effect of over 50% in size; also: potency is read from the fitted curve at half-maximal effect)
# Summary of the method: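 Cytotoxicity is taken from ATP luminescence (CellTiter-Glo, 30 min, room temperature) in FXR-bla HEK 293T cells previously incubated 16 h at 37 C with compound and chenodeoxycholic acid at 50 uM final.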
# [7] = qHTS assay to identify small molecule agonists of the vitamin D receptor (VDR) signaling pathway - cell viability counter screen (AID 743224); also: nearly all actives have a fitted effect of over 50% in size; also: potency is read from the fitted curve at half-maximal effect
# Summary of the method: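 VDR-bla cell line, quantitative HTS format; 16 h compound incubation (37C, 5% CO2); ATP-based CellTiter-Glo luminescence measured in the reporter assay wells.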
# [8] = qHTS assay to identify small molecule antagonists of the vitamin D receptor (VDR) signaling pathway - cell viability counter screen (AID 743225); also: nearly all actives have a fitted effect of over 50% in size; also: potency is read from the fitted curve at half-maximal effect
# Summary of the method: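 Same-well multiplex: following 16 h treatment of HEK 293T cells carrying a UAS-driven beta-lactamase reporter with compound and agonist (3 nM final), and a 2 h FRET substrate step, CellTiter-Glo was added and luminescence read after 30 min.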
# [9] = qHTS assay to identify small molecule agonists of the NFkB signaling pathway - cell viability counter screen (AID 1159515; calls by dose curve; also: nearly all actives have a fitted effect of over 55% in size; also: potency is read from the fitted curve at half-maximal effect)
# Summary of the method: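 Viability in NFkB-bla ME-180 cells was measured by CellTiter-Glo luminescence, 30 min room temperature, in wells already treated 5 hr with compounds and read for reporter FRET.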
# [10] = qHTS assay to identify small molecule agonists of the endoplasmic reticulum stress response signaling pathway (AID 1159516; active = well fitted activation curve with a large enough effect in the signal ratio in the repeat runs, not every such curve was filed as active; the % refers to the signal ratio)
# Summary of the method: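 ER stress element reporter (bla) in HeLa. 1,500 cells/well, overnight attachment; 5 hr compound; 2 hr RT substrate; dual-emission fluorescence.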
# [11] = qHTS assay to identify small molecule antagonists of the retinoid-related orphan receptor gamma (ROR-gamma) signaling pathway - cell viability counter screen (AID 1159520); also: nearly all actives have a fitted effect of over 50% in size
# Summary of the method: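 Tet-on ROR gamma CHO cells (1,000/well) were plated 4 hr, given compounds in DMSO for 2 hr at 37 C, then induced with 1 uM final doxycycline for 16 hr. Viability was read as ATP by CellTiter-Glo luminescence after 30 min.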
# [12] = qHTS assay to identify small molecule agonists of the AP-1 signaling pathway - cell viability counter screen (AID 1159525; calls by dose curve; also: nearly all actives have a fitted effect of over 55% in size; also: potency is read from the fitted curve at half-maximal effect)
# Summary of the method: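 ME-180 AP-1-bla, 2500 cells/well, Opti-MEM + 0.5% dialyzed FBS; overnight 37 °C; cpd 15-pt titration, 5 h 37 °C; CellTiter-Glo 30 min RT; luminescence read; normalised to TOAB and DMSO controls.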
# [13] = qHTS assay to identify small molecule agonists of the AP-1 signaling pathway (AID 1159526; calls by dose curve)
# [14] = molecular target: Retinoic acid receptor RXR-alpha (Homo sapiens) (UniProt P19793); test: qHTS assay to identify small molecule agonists of the RXR signaling pathway (AID 1159527; calls by dose curve; also: nearly all actives have a fitted effect of over 35% in size)
# Sequence of Retinoic acid receptor RXR-alpha (Homo sapiens) (P19793 whole entry, looked up): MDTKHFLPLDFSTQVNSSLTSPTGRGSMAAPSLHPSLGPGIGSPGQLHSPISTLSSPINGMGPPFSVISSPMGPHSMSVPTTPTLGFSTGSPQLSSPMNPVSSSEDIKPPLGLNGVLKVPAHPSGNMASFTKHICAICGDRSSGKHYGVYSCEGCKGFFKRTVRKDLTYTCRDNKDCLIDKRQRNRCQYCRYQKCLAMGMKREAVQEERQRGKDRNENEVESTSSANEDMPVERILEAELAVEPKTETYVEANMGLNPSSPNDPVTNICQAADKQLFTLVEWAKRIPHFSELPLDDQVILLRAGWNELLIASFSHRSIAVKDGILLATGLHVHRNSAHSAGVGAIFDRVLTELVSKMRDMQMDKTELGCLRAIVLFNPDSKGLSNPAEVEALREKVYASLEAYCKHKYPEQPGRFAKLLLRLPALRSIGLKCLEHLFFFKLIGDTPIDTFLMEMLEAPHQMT
# Summary of the method: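 Compounds in DMSO were added to RXR-alpha-UAS-bla HEK 293T cells kept in 2% charcoal-stripped serum, and incubated 16 hr at 37 C with 5% CO2. Reporter signal came from a 2 hr B/G FRET substrate step.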
# [15] = qHTS assay to identify small molecule agonists of the peroxisome proliferator-activated receptor delta (PPARd) signaling pathway - cell viability counter screen (AID 743211); also: nearly all actives have a fitted effect of over 55% in size; also: potency is read from the fitted curve at half-maximal effect
# Summary of the method: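 Tox21 library compounds, delivered in DMSO, were incubated 17 h with PPARd-bla HEK293H cells; cytotoxicity was taken from CellTiter-Glo luminescence read 30 min after reagent addition.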
# [16] = qHTS assay to identify small molecule antagonists of the peroxisome proliferator-activated receptor delta (PPARd) signaling pathway - cell viability counter screen (AID 743213); also: nearly all actives have a fitted effect of over 50% in size; also: potency is read from the fitted curve at half-maximal effect
# Summary of the method: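 HEK293H cells with the PPARd UAS-bla reporter, co-treated 17 h at 37 C with compounds and L165041 (300 nM final), were lysed with CellTiter-Glo. Luminescence indicated viable cell content.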
# [17] = molecular target: Vitamin D3 receptor (Homo sapiens) (UniProt P11473); test: qHTS assay to identify small molecule agonists of the vitamin D receptor (VDR) signaling pathway (AID 743222; calls by dose curve)
# Sequence of Vitamin D3 receptor (Homo sapiens) (P11473 whole entry, looked up): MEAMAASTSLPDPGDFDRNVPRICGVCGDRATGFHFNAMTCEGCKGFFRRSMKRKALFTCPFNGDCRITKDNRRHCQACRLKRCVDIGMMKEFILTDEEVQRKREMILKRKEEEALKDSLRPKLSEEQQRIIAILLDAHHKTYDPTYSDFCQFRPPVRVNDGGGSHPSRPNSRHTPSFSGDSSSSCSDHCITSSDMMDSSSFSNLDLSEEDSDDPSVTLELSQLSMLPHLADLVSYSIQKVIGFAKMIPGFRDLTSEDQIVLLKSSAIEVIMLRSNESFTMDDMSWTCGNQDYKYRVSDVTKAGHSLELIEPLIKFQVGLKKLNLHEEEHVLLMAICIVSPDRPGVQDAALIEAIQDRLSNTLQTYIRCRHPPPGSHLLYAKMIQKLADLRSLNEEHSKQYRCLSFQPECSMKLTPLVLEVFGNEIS
# Summary of the method: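 Agonist activity measured in VDR-bla reporter cells. Exposure 16 h, 37C, 5% CO2; detection by B/G FRET substrate, 2 h RT.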
# [18] = molecular target: Nuclear receptor ROR-gamma (Homo sapiens) (UniProt P51449); test: qHTS assay to identify small molecule antagonists of the retinoid-related orphan receptor gamma (ROR-gamma) signaling pathway (AID 1159521; also: nearly all actives have a fitted effect of over 50% in size; also: potency is read from the fitted curve at half-maximal effect)
# Summary of the method: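 Inducible-expression reporter assay: doxycycline (1 uM final) switched on RORγ in CHO cells bearing a ROR response element-luciferase construct, with test compounds present from 2 h beforehand. Decreased luminescence after 16 h defined antagonist activity.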
# [19] = molecular target: Vitamin D3 receptor (Homo sapiens) (UniProt P11473); test: qHTS assay to identify small molecule antagonists of the vitamin D receptor (VDR) signaling pathway (AID 743223; active = well fitted inhibition curve with a large enough effect in the signal ratio in the repeat runs, not every such curve was filed as active; the % refers to the signal ratio)
# Summary of the method: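 Quantitative HTS in VDR-bla reporter cells stimulated with 1alpha,25-dihydroxyvitamin D3, 3 nM final. Compound exposure 16 h, 37C, 5% CO2. Read-out: beta-lactamase FRET substrate fluorescence, 2 h RT.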
compound,measurement,setting,value
FC(F)(F)c1cccc(Cl)c1,Potency,[1],inactive
same,Potency,[2],inactive
same,Potency,[3],inactive
same,Potency,[4],inactive
same,Potency,[5],inactive
same,Potency,[6],inactive
same,Potency,[7],inactive
same,Potency,[8],inactive
same,Potency,[9],inactive
same,Potency,[10],inactive
same,Potency,[11],inactive
same,Potency,[12],inactive
same,Potency,[13],inactive
same,Potency,[14],inactive
CCN(CC)C(=O)c1cc(S(=O)(=O)Cc2ccccc2)c(N2CCC(c3ccccc3)CC2)cc1N(CC)CCN(C)C,Potency,[15],21.6 µM (active)
same,Potency,[1],inactive
same,Potency,[16],6.84 µM (active)
same,Potency,[2],17.2 µM (active)
same,Potency,[17],inactive
same,Potency,[8],17.2 µM (active)
same,Potency,[9],21.6 µM (active)
same,Potency,[10],inactive
same,Potency,[18],21.4 µM (active)
same,Potency,[12],17.2 µM (active)
O=C(O)c1cccc(C(F)(F)F)c1,Potency,[16],inactive
same,Potency,[2],inactive
same,Potency,[4],inactive
same,Potency,[6],inactive
same,Potency,[17],inactive
same,Potency,[7],inactive
same,Potency,[8],inactive
same,Potency,[9],inactive
same,Potency,[10],inactive
same,Potency,[11],inactive
same,Potency,[12],inactive
same,Potency,[13],inactive
CCN(CC)c1ccc2c(-c3ccc(S(=O)(=O)O)cc3S(=O)(=O)[O-])c3ccc(=[N+](CC)CC)cc-3oc2c1,Potency,[2],inactive
same,Potency,[4],inactive
same,Potency,[17],inactive
same,Potency,[19],inactive
same,Potency,[9],inactive
same,Potency,[10],inactive
same,Potency,[13],inactive
same,Potency,[14],inactive
Nc1nc(-c2ccccc2)cs1,Potency,[15],inactive
same,Potency,[16],inactive
same,Potency,[3],inactive
same,Potency,[4],inactive
same,Potency,[5],inactive
same,Potency,[6],inactive
same,Potency,[17],inactive
same,Potency,[19],inactive
same,Potency,[7],inactive
same,Potency,[8],inactive
same,Potency,[9],inactive
same,Potency,[10],inactive
same,Potency,[11],inactive
same,Potency,[12],inactive
same,Potency,[14],inactive
CC(C)CCCCCOC(=O)CCS,Potency,[15],inactive
same,Potency,[16],inactive
same,Potency,[2],inactive
same,Potency,[4],inactive
same,Potency,[6],inactive
same,Potency,[17],inactive
same,Potency,[19],inactive
same,Potency,[7],inactive
same,Potency,[8],inactive
same,Potency,[9],inactive
same,Potency,[10],inactive
same,Potency,[11],inactive
same,Potency,[13],inactive
CCCCN(CCCC)CC(O)c1cc(Cl)cc2c1-c1ccc(Cl)cc1/C2=C/c1ccc(Cl)cc1 (stereo unspecified),Potency,[4],29.8 µM (active)
same,Potency,[19],inactive
same,Potency,[9],inactive
same,Potency,[10],inactive
same,Potency,[18],29.8 µM (active)
same,Potency,[12],inactive
CNC(=O)c1ccccc1Sc1ccc2c(/C=C/c3ccccn3)n[nH]c2c1,Potency,[7],29.8 µM (active)
same,Potency,[8],23.9 µM (active)
same,Potency,[9],inactive
same,Potency,[10],inactive
same,Potency,[18],inactive
same,Potency,[12],inactive
same,Potency,[13],inactive
COc1cc2nc(N3CCN(C(=O)c4ccco4)CC3)nc(N)c2cc1OC,Potency,[15],inactive
same,Potency,[2],inactive
same,Potency,[3],inactive
same,Potency,[4],inactive
same,Potency,[6],inactive
same,Potency,[9],inactive
same,Potency,[10],inactive
same,"viability change, negative = cytotoxic",[12],-7.1% [at 15.8 µM]
same,activation,[13],3.7% [at 15.8 µM]
same,activation,[14],-11.7% [at 15.8 µM]
O=C1CCc2ccc(OCCCCN3CCN(c4cccc(Cl)c4Cl)CC3)cc2N1,Potency,[15],11.9 µM (active)
same,Potency,[16],13.3 µM (active)
same,Potency,[4],13.3 µM (active)
same,Potency,[5],inactive
same,Potency,[6],16.8 µM (active)
same,Potency,[7],11.9 µM (active)
same,Potency,[8],10.7 µM (active)
same,Potency,[9],26.8 µM (active)
same,Potency,[10],inactive
same,Potency,[11],inactive
same,Potency,[12],inactive
